Measurements from article PMC5540273 (PLoS ONE, 2017).

Columns and labels:
Conditions in all cases: concentration: 1 μM, replicates: in singlicate; n = 1
PDGFRB = test system: PDGFRB
PDPK1 = test system: PDPK1
PFTAIRE2 = test system: PFTAIRE2
PFTK1 = test system: T1, PFTK1
T1 construct: gene CDK14

PHKG1 = test system: PHKG1
PHKG2 = test system: PHKG2
PIK3C2B = test system: PIK3C2B
PIK3C2G = test system: PIK3C2G
PIK3CA = test system: PIK3CA
PIK3CB = test system: PIK3CB
PIK3CD = test system: PIK3CD
PIK3CG = test system: PIK3CG
PIK4CB = test system: T2, PIK4CB
T2 construct: gene PI4KB

PIKFYVE = test system: PIKFYVE
PIM1 = test system: PIM1
PIM2 = test system: PIM2
PIM3 = test system: PIM3
PIP5K1A = test system: PIP5K1A
PIP5K1C = test system: PIP5K1C
PIP5K2B = test system: PIP5K2B
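Also: KINOMEscan kinase panel screen.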

Row | Compound | %Inh (PDGFRB) | %Inh (PDPK1) | %Inh (PFTAIRE2) | %Inh (PFTK1) | %Inh (PHKG1) | %Inh (PHKG2) | %Inh (PIK3C2B) | %Inh (PIK3C2G) | %Inh (PIK3CA) | %Inh (PIK3CB) | %Inh (PIK3CD) | %Inh (PIK3CG) | %Inh (PIK4CB) | %Inh (PIKFYVE) | %Inh (PIM1) | %Inh (PIM2) | %Inh (PIM3) | %Inh (PIP5K1A) | %Inh (PIP5K1C) | %Inh (PIP5K2B)
1 | CN1c2ccc(-c3ccc(C(=O)NCCO)cc3)cc2-c2[nH]ncc2S1(=O)=O | 11% | 17% | 0% | 0% | 0% | 41% | 0% | 8% | 0% | 0% | 10% | 0% | 0% | 0% | 10% | 5% | 24% | 0% | 41% | 0%
2 | Fc1cccc(COc2ccc(Nc3ncnc4cc[nH]c34)cc2Cl)c1 | 25% | 4% | 17% | 12% | 0% | 7% | 32% | 17% | 0% | 32% | 17% | 9% | 12% | 0% | 26% | 13% | 34% | 0% | 0% | 16%
3 | Nc1nc(-c2cccnc2)c(-c2ccnc3ccccc23)s1 [GW684083] | 28% | 0% | 16% | 27% | 14% | 0% | 0% | 0% | 0% | 0% | 0% | 0% | 0% | 12% | 0% | 0% | 0% | 25% | 58% | 0%
4 | COc1ccc(NC(=O)c2ccc(-c3cc(-c4nnc(C)o4)ccc3C)cc2)cc1 [GW595885] | 47% | 0% | 0% | 5% | 3% | 0% | 0% | 0% | 0% | 0% | 0% | 0% | 0% | 13% | 0% | 0% | 0% | 7% | 1% | 10%
5 | Clc1cc(Nc2ncnc3cc[nH]c23)ccc1OCc1ccccn1 | 38% | 0% | 5% | 10% | 0% | 0% | 15% | 43% | 8% | 15% | 25% | 4% | 34% | 0% | 5% | 10% | 22% | 30% | 0% | 0%
6 | Cc1cccc(-c2nc(Nc3ccc4[nH]nnc4c3)c3ccccc3n2)n1 [GW867587] | 0% | 0% | 0% | 0% | 0% | 0% | 0% | 0% | 0% | 0% | 0% | 0% | 0% | 13% | 17% | 0% | 2% | 27% | 0% | 0%
7 | FC(F)(F)c1ccc(-c2nn3ncccc3c2-c2ccnc(Nc3cccc(C(F)(F)F)c3)n2)cc1 [GW828205] | 9% | 0% | 0% | 48% | 9% | 0% | 0% | 0% | 0% | 0% | 0% | 0% | 0% | 0% | 12% | 17% | 32% | 53% | 0% | 0%
8 | CSc1ccc(NC2=C(c3ccccc3Cl)C(=O)NC2=O)cc1 [SB-342411] | 31% | 80% | 20% | 25% | 0% | 25% | 0% | 17% | 0% | 3% | 0% | 0% | 0% | 0% | 0% | 0% | 0% | 0% | 33% | 0%
9 | Cl.c1ccc(Cn2ccc3cc(Nc4ncnc5ccccc45)ccc32)cc1 [GW275568] | 35% | 22% | 28% | 29% | 0% | 23% | 31% | 3% | 14% | 0% | 0% | 21% | 24% | 0% | 27% | 1% | 23% | 0% | 34% | 6%
10 | O=C(CCO)NCCn1ccc2ncnc(Nc3ccc(Oc4cccc(C(F)(F)F)c4)c(Cl)c3)c21 | 0% | 0% | 0% | 19% | 0% | 3% | 0% | 0% | 0% | 0% | 0% | 0% | 0% | 34% | 0% | 0% | 0% | 0% | 41% | 5%
11 | Nc1nc(-c2ccc3c(N)n[nH]c3c2)cc(N2CCC[C@@H](C(=O)Nc3ccccc3)C2)n1.O=C(O)C(F)(F)F.O=C(O)C(F)(F)F [GSK2288359] | 31% |  | 18% | 16% | 0% | 2% | 1% | 42% | 4% | 0% | 31% | 13% | 6% | 4% | 20% | 0% | 5% | 0% | 30% | 8%
